Inconclusive results are not listed. A call without a number means that no potency is given here. Active and inactive are the calls of the source. Unless noted, calls follow the shape of the dose curve; as a rule, active = well fitted curve in the direction sought with a large enough effect in the repeat runs; inconclusive = weak or mixed curves; inactive = no such curve, though single readings can be large; an effect the other way counts as inactive or inconclusive.
Key:
[1] = qHTS assay to identify small molecule antagonists of the peroxisome proliferator-activated receptor gamma (PPARg) signaling pathway - cell viability counter screen (AID 743194); also: nearly all actives have a fitted effect of over 55% in size
Method in brief: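 PPARg-UAS-bla HEK293H cells were plated, rested 5 h at 37 C, then treated with compounds plus rosiglitazone (50 nM final) for 17 h at 37 C; viability was then read by CellTiter-Glo luminescence after 30 min at room temperature.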

[2] = qHTS assay for small molecule agonists of the antioxidant response element (ARE) signaling pathway - cell viability counter screen (AID 743203; calls by dose curve; also: nearly all actives have a fitted effect of over 55% in size)
Method in brief: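 CellSensor ARE-bla HepG2 cells, 2,000 per well, rested 5 hrs at 37C/5% CO2, then exposed to compound in DMSO for 16 hrs; viability read as CellTiter-Glo luminescence after 30 min at room temperature, in the reporter wells.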

[3] = qHTS assay for small molecule activators of the heat shock response signaling pathway - cell viability counter screen (AID 743209); also: nearly all actives have a fitted effect of over 50% in size; also: potency is read from the fitted curve at half-maximal effect
Method in brief: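 CellSensor HSE-bla HeLa cells, plated overnight at 37 C/5% CO2, were exposed to compounds in DMSO for 5 h at 37 C. Viability was then read in the same wells by CellTiter-Glo luminescence after 30 min at room temperature.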

[4] = qHTS assay for small molecule activators of the heat shock response signaling pathway (AID 743210; active = well fitted activation curve with a large enough effect in the signal ratio in the repeat runs, with a control signal flat, not every such curve was filed as active; the % refers to the signal ratio;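 also: HeLa cells with beta-lactamase reporter driven by heat shock elements; series mostly up to about 63 µM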)
Method in brief: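 Reporter gene assay: HeLa cells stably bearing an HSE-bla construct, compound treatment 5 h at 37 C, LiveBLAzer substrate 2.5 h at RT, fluorescence intensity.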

[5] = qHTS assay to identify small molecule agonists of the peroxisome proliferator-activated receptor delta (PPARd) signaling pathway - cell viability counter screen (AID 743211); also: nearly all actives have a fitted effect of over 55% in size
Method in brief: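 Viability was measured as CellTiter-Glo luminescence (30 min, room temperature) in the same wells as the beta-lactamase readout. GeneBLAzer PPARd UAS-bla HEK293H cells received compound after 5 h plating and were incubated 17 h at 37 C.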

[6] = biological target: Peroxisome proliferator-activated receptor delta (Homo sapiens) (UniProt Q03181); assay: qHTS assay to identify small molecule agonists of the peroxisome proliferator-activated receptor delta (PPARd) signaling pathway (AID 743212; calls by dose curve)
Peroxisome proliferator-activated receptor delta (Homo sapiens), sequence (Q03181 whole entry, looked up): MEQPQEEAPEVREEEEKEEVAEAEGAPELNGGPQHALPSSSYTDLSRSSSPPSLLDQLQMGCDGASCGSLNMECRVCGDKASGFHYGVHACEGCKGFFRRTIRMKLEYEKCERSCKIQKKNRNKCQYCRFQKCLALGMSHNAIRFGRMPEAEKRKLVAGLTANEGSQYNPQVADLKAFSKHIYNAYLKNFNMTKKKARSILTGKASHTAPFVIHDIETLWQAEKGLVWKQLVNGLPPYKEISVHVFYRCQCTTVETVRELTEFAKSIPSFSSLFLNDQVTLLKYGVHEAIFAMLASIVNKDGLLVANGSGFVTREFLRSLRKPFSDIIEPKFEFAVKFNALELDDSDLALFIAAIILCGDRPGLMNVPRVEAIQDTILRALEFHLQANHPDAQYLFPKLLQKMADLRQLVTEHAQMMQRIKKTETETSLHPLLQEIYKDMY
Method in brief: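 A PPARd-bla HEK293H line with beta-lactamase under an Upstream Activator Sequence is treated with compounds at 37 C. Substrate loading for 2 h at room temperature precedes the fluorescence measurement.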

[7] = qHTS assay to identify small molecule antagonists of the peroxisome proliferator-activated receptor delta (PPARd) signaling pathway - cell viability counter screen (AID 743213); also: nearly all actives have a fitted effect of over 50% in size
Method in brief: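 Same-well viability: cells pre-incubated 5 h, dosed with compound plus 300 nM L165041, kept 17 h at 37 C, FRET substrate 2 h RT, then CellTiter-Glo 30 min RT and luminescence.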

[8] = biological target: Peroxisome proliferator-activated receptor delta (Homo sapiens) (UniProt Q03181); assay: qHTS assay to identify small molecule antagonists of the peroxisome proliferator-activated receptor delta (PPARd) signaling pathway (AID 743215; active = well fitted inhibition curve with a large enough effect in the signal ratio in the repeat runs, not every such curve was filed as active; the % refers to the signal ratio;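 also: cells stimulated with agonist L165041 at 300 nM final during compound exposure; series mostly up to about 62 µM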)
Method in brief: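 PPARd UAS-bla HEK293H cells were pre-incubated 5 h at 37 C, then given test compounds in DMSO plus agonist L165041 (300 nM final). After 17 h at 37 C, beta-lactamase FRET substrate was added; fluorescence read after 2 h at room temperature.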

[9] = qHTS assay to identify small molecule agonists of the farnesoid-X-receptor (FXR) signaling pathway - cell viability counter screen (AID 743218); also: nearly all actives have a fitted effect of over 45% in size
Method in brief: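 FXR-UAS-bla HEK 293T cells, plated 5 h at 37 C, were exposed to compounds for 16 h at 37 C. CellTiter-Glo was then added to the same wells as the bla readout; luminescence read after 30 min at room temperature.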

[10] = biological target: Bile acid receptor (Homo sapiens) (UniProt Q96RI1); assay: qHTS assay to identify small molecule agonists of the farnesoid-X-receptor (FXR) signaling pathway (AID 743220; active = well fitted activation curve with a large enough effect in the signal ratio in the repeat runs, not every such curve was filed as active; the % refers to the signal ratio)
Bile acid receptor (Homo sapiens), sequence (Q96RI1 whole entry, looked up): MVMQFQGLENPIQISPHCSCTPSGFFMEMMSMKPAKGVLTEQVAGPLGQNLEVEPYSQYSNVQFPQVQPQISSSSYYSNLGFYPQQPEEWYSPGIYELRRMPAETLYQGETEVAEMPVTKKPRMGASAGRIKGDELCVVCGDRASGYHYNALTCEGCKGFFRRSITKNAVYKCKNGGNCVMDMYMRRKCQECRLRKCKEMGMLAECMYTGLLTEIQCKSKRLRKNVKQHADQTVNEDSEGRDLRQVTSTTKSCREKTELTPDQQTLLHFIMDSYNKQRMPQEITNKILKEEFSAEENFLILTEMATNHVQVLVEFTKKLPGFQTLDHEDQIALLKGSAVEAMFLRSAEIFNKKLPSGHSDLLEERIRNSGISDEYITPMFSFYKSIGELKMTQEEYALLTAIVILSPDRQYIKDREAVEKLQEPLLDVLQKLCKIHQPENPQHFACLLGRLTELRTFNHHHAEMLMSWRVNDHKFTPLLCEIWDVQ
Method in brief: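 Beta-lactamase reporter under UAS control in GeneBLAzer FXR HEK 293T cells (5000/well) measured with LiveBLAzer FRET substrate after 2 h at room temperature. Compound exposure lasted 16 h at 37C.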

[11] = qHTS assay to identify small molecule antagonists of the farnesoid-X-receptor (FXR) signaling pathway - cell viability counter screen (AID 743221; active = well fitted cell-killing curve with a large enough effect in the repeat runs, not every such curve was filed as active; also: nearly all actives have a fitted effect of over 50% in size)
Method in brief: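 Cytotoxicity counter screen run in the FXR-bla reporter wells: HEK 293T cells exposed to compound with 50 uM (final) chenodeoxycholic acid for 16 h, 37 C, then viability measured by CellTiter-Glo luminescence after 30 min, room temperature.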

[12] = biological target: Vitamin D3 receptor (Homo sapiens) (UniProt P11473); assay: qHTS assay to identify small molecule agonists of the vitamin D receptor (VDR) signaling pathway (AID 743222; calls by dose curve)
Vitamin D3 receptor (Homo sapiens), sequence (P11473 whole entry, looked up): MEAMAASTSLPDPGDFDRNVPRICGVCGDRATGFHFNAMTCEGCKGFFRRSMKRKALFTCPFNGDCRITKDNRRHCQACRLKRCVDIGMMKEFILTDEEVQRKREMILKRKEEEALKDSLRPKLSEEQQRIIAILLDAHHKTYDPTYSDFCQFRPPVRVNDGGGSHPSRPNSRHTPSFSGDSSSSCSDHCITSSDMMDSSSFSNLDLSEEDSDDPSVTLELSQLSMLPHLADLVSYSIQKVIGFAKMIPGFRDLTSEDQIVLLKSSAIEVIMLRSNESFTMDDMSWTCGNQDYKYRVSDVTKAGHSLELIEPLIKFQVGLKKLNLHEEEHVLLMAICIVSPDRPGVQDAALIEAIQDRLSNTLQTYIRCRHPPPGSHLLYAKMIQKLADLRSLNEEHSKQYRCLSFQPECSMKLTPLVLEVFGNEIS
Method in brief: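 VDR-bla cells were plated 4 h at 37C/5% CO2, then exposed to compounds in DMSO for 16 h. After LiveBLAzer B/G FRET substrate addition and 2 h at room temperature, beta-lactamase reporter fluorescence was read.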

[13] = biological target: Vitamin D3 receptor (Homo sapiens) (UniProt P11473); assay: qHTS assay to identify small molecule antagonists of the vitamin D receptor (VDR) signaling pathway (AID 743223; active = well fitted inhibition curve with a large enough effect in the signal ratio in the repeat runs, not every such curve was filed as active; the % refers to the signal ratio)
Method in brief: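 Antagonist mode: compound added to VDR-bla cells alongside agonist 1alpha,25-dihydroxyvitamin D3 (3 nM final), incubation 16 h at 37C. Read-out is LiveBLAzer FRET fluorescence, 2 h at room temperature.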

[14] = qHTS assay to identify aromatase inhibitors - cell viability counter screen (AID 743084);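 also: cells stimulated with testosterone during compound exposure; nearly all actives have a fitted effect of over 55% in size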
[15] = biological target: Peroxisome proliferator-activated receptor gamma (Homo sapiens) (UniProt P37231); assay: qHTS assay to identify small molecule agonists of the peroxisome proliferator-activated receptor gamma (PPARg) signaling pathway (AID 743094; active = well fitted activation curve with a large enough effect in the signal ratio in the repeat runs, not every such curve was filed as active; the % refers to the signal ratio)
Peroxisome proliferator-activated receptor gamma (Homo sapiens), sequence (P37231 whole entry, looked up): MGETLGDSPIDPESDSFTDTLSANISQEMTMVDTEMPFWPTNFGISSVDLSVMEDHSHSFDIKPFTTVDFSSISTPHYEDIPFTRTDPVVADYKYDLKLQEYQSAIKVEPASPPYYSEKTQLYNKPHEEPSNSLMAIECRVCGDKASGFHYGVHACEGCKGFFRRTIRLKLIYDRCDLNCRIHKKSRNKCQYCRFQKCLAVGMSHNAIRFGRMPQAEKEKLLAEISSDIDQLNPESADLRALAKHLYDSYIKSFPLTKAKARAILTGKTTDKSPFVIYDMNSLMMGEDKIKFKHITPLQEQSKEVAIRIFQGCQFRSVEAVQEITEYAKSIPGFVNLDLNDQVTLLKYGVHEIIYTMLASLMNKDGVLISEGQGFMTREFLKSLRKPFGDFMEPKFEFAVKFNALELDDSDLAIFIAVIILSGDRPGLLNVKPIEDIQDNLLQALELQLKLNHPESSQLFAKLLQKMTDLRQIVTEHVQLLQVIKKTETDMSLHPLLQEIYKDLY
Method in brief: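 GeneBLAzer PPARg UAS-bla HEK293H cells carrying a stably integrated beta-lactamase reporter were pre-incubated 5 h at 37C, then exposed to compounds in DMSO for 17 h at 37C; LiveBLAzer B/G FRET substrate was added for 1 h at room temperature and fluorescence read.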

[16] = biological target: Bile acid receptor (Homo sapiens) (UniProt Q96RI1); assay: qHTS assay to identify small molecule antagonists of the farnesoid-X-receptor (FXR) signaling pathway (AID 743217; active = well fitted inhibition curve with a large enough effect in the signal ratio in the repeat runs, not every such curve was filed as active; the % refers to the signal ratio)
Method in brief: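 FXR-UAS-bla HEK 293T cells pre-incubated 5 h at 37 °C, then exposed to compounds with chenodeoxycholic acid (50 uM final) for 16 h at 37 °C. Beta-lactamase reporter read by LiveBLAzer B/G FRET substrate fluorescence after 2 h at room temperature.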

[17] = biological target: Peroxisome proliferator-activated receptor gamma (Homo sapiens) (UniProt P37231); assay: qHTS assay to identify small molecule antagonists of the peroxisome proliferator-activated receptor gamma (PPARg) signaling pathway (AID 743191; calls by dose curve; also: series mostly up to about 63 µM; nearly all actives have a fitted effect of over 30% in size)
Method in brief: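 GeneBLAzer PPARg UAS-bla HEK293H cells carrying a UAS-driven beta-lactamase reporter were plated at 3000 cells/well, preincubated 5 h at 37C, then given compound for 17 h at 37C; LiveBLAzer B/G FRET substrate was read after 1 h at room temperature.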

[18] = qHTS assay for small molecule agonists of the antioxidant response element (ARE) signaling pathway (AID 743202; active = well fitted activation curve with a large enough effect in the signal ratio in the repeat runs, not every such curve was filed as active; the % refers to the signal ratio)
Method in brief: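 Compounds delivered in DMSO to ARE-bla HepG2 cells (2,000 cells/well, pre-incubated 5 h) and left 16 h at 37 C. LiveBLAzer B/G FRET substrate then added for 2 h at RT before fluorescence reading.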

[19] = qHTS assay to identify small molecule that activate the aryl hydrocarbon receptor (AhR) signaling pathway - cell viability counter screen (AID 743086);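 also: HepG2 liver cells carrying the AhR DRE luciferase reporter; series mostly up to about 70 µM; nearly all actives have a fitted effect of over 45% in size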
Method in brief: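 HepG2-AhR-luc (HG2L7.5c1) cells, 4000/well, were preincubated 5 h at 37C, exposed to compound in qHTS format for 24 hr at 37C, then given CellTiter-Fluor for 30 min; viability was read as fluorescence in the reporter wells.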

[20] = biological target: Aryl hydrocarbon receptor (Homo sapiens) (UniProt P35869); assay: qHTS assay to identify small molecule that activate the aryl hydrocarbon receptor (AhR) signaling pathway (AID 743085);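 also: HG2L7.5c1 human HepG2 liver cells with stably integrated DRE-driven firefly reporter; series mostly up to about 70 µM; nearly all actives have a fitted effect of over 15% in size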
Aryl hydrocarbon receptor (Homo sapiens), sequence (P35869 whole entry, looked up): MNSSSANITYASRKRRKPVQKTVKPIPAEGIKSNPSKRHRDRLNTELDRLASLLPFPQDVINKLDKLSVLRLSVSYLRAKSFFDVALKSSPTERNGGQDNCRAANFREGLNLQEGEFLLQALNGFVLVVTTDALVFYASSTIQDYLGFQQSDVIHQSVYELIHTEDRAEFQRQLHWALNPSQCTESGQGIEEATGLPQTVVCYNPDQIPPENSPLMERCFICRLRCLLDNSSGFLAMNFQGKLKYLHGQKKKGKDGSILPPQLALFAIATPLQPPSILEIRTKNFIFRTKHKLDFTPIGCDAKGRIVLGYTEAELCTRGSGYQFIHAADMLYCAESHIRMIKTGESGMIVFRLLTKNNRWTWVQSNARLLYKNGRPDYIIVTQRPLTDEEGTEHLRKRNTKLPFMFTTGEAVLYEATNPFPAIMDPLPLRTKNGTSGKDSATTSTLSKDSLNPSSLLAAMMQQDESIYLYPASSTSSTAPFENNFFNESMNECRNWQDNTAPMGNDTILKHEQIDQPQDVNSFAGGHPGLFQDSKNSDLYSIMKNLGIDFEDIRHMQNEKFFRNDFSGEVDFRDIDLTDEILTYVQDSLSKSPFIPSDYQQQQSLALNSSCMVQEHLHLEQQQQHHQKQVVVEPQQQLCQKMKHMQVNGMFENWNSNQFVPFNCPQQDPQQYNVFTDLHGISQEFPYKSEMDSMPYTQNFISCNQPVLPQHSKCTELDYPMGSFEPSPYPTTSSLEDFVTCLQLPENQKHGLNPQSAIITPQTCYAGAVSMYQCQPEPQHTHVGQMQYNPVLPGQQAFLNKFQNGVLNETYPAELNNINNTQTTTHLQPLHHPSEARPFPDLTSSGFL
Method in brief: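 Luminescence (ONE-Glo) from a dioxin-responsive-element luciferase reporter in HG2L7.5c1 HepG2 cells after 24 hr compound exposure at 37C; viability measured by CellTiter-Fluor fluorescence beforehand.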

Compound | outcome [1] | outcome [2] | Potency [3] | outcome [4] | outcome [5] | outcome [6] | outcome [7] | outcome [8] | outcome [9] | outcome [10] | outcome [11] | outcome [12] | outcome [13] | outcome [14] | outcome [15] | outcome [16] | outcome [17] | Potency [18] | outcome [19] | Potency [20]
CC(C)C(=O)Nc1cccc(C2CN3CCSC3=N2)c1 (centres undefined) | inactive | inactive | inactive | inactive | inactive | inactive | inactive | inactive | inactive | inactive | inactive | inactive | inactive |  |  |  |  |  |  | 
Nc1nc(Cl)cc(Cl)n1 | inactive | inactive | 55 µM (active) |  |  |  | inactive | inactive | inactive | inactive | inactive | inactive |  | inactive | inactive | inactive |  |  |  | 
COc1cc(S(N)(=O)=O)cc(C(=O)O)c1OC | inactive | inactive | inactive | inactive | inactive | inactive | inactive | inactive | inactive |  | inactive | inactive | inactive |  |  |  | inactive | inactive |  | 
CC(=O)/C=C/C=C1/C2CCC(C2)C1(C)C (centres undefined) | inactive | inactive |  | inactive |  |  | inactive |  | inactive |  |  | inactive | inactive |  |  | inactive | inactive | inactive |  | 
Cc1cc(N)no1 | inactive | inactive | inactive | inactive | inactive | inactive | inactive | inactive | inactive |  | inactive | inactive | inactive |  |  |  |  |  | inactive | 
C=CC(=O)OCCOCCOCC | inactive | inactive |  |  | inactive |  | inactive |  | inactive |  | inactive |  |  |  |  |  | inactive |  | inactive | inactive
Cc1cc2c(cc1CC(=O)c1sccc1S(=O)(=O)Nc1onc(C)c1Cl)OCO2 | inactive | inactive | inactive | inactive | inactive | inactive |  |  | inactive |  | inactive |  | inactive |  |  |  |  |  |  | 
O=C1CCCc2c(O)cccc21 | inactive | inactive | inactive | inactive | inactive |  | inactive |  | inactive |  | inactive | inactive | inactive |  |  | inactive | inactive |  |  | 
N#Cc1cc(NC(=O)C(=O)O)c(Cl)c(NC(=O)C(=O)O)c1 | inactive | inactive | inactive | inactive | inactive | inactive | inactive | inactive | inactive |  |  | inactive | inactive |  |  |  | inactive |  |  | 
